Source: PubChem BioAssay (EPA / NIEHS)
Values joined by “and” are separate entries in the source; they are usually repeats but may differ in a detail not shown here. Identical values can stand only once. Active and inactive are the calls of the source. Rule for the calls: active = hit-call score of the fitted dose curve at least 0.9, where 1 is the maximum; inactive = score below 0.9.

Read-out: Interleukin 17A (IL17A), IL17A (gene 3605)
Assay: BSK_BT_xIL17A: BioMAP Diversity Plus: BT Assay for Interleukin 17A (IL17A) Biomarker Activity (AID 2284229)
Settings: primary human B cells with PBMC
Procedure: BSK_BT is a cell-based, multiplexed-readout assay that uses B cell and peripheral blood mononuclear cells, a human vascular primary cell co-culture, with measurements taken at 24 hours after chemical dosing in a microplate: 96-well plate.BSK_BT_xIL17A is an assay component measured in the BSK_BT assay. It measures secreted IL-17A related to regulation of gene expression using LumineX xMAP technology.Data from the assay component BSK_BT_xIL17A was analyzed at the endpoint, BSK_BT_xIL17A, in the positive analysis fitting direction relative to DMSO as the negative control and baseline of activity. Using a type of cytokine quantitation reporter, gain or loss-of-signal activity can be used to understand protein changes. To generalize the intended target to other relatable targets, this assay endpoint is annotated to the 'cytokine' intended target family, where the subfamily is 'interleukins'.
The levels of cell surface (or secreted, indicated by the prefix "s") biomarker endpoints were measured by ELISA. Overt cytotoxicity to cells in confluent adherent cultures (all systems other than the BT system) was assessed by measuring total protein levels using sulforhodamine B (SRB) staining in parallel cultures at the time of biomarker measurements, indicated as SRB endpoints. For proliferation assays for adherent cell types, individual cell types are cultured at sub-confluence and relative cell numbers quantified by SRB staining at time points optimized for each system (48 h: 3C and CASM3C systems; 72 h: BT and HDF3CGF systems; 96 h: SAg system). SRB was performed by staining cells with 0.1% SRB after fixation with 10% TCA and reading wells at 560 nm.Viability and proliferation of PBMC (T cells) was quantified by Alamar Blue reduction for the SAg and BT systems. For PBMC viability (referred to as PBMC Cytotoxicity within the assay endpoint names), cells were plated (75,000/well in a 96-well plate) and then chemical samples added for 1 h before addition of activators, SEB and TSST-1 (20 ng/mL final concentration each). Cells were incubated for 90 h. Then, Alamar Blue (20 uL/well) (Invitrogen, Cat DAL1100) was added for 6 h, and the plates were read with a fluorescence microplate reader at 546/580 nm (excitation/emission). For PBMC proliferation, cells were plated and activated as above but incubated for only 16 h prior to addition of Alamar Blue. Plates were read after 6 h.

Compound	AC50	outcome
OCC(F)(F)C(F)(F)C(F)(F)C(F)(F)C(F)(F)C(F)(F)C(F)(F)C(F)(F)CO	51.3 µM (active) and 19.6 µM (active)	–
CCN(CC)c1ccc(C=O)cc1	–	inactive
FC(F)(F)C(F)(F)C(F)(F)C(F)(F)C(F)(F)C(F)(F)C(F)(F)CCI	–	inactive
NC(=O)C(F)(F)C(F)(F)C(F)(F)C(F)(F)C(N)=O	–	inactive
CCN(CC)c1ccc(C=O)c(O)c1	–	inactive
CC(C)CCCC(C)CCO (stereo not given)	–	inactive
CCN(CC)c1ccc(N=Nc2ccccc2)cc1	20 µM (active)	–
C=CC(=O)OCC(F)(F)C(F)(F)C(F)(F)C(F)(F)C(F)(F)C(F)(F)C(F)(F)C(F)F	30 µM (active) and 27.2 µM (active)	–
O=C(O)CCC(F)(F)C(F)(F)C(F)(F)F	–	inactive
Brc1nc2ccccc2s1	–	inactive
O=C(O)C(F)(F)C(F)(F)C(F)(F)OC(F)(F)F	–	inactive
C=CC(=O)OCC(F)(F)C(F)(F)C(F)(F)COC(=O)C=C	8.47 µM (active) and 6.45 µM (active)	–
FC(F)(F)C(F)(F)C(F)(F)CC1CO1 (stereo not given)	–	inactive
O=S(=O)(O)CCC(F)(F)C(F)(F)C(F)(F)C(F)(F)C(F)(F)C(F)(F)C(F)(F)C(F)(F)F	–	inactive
CCOC(=O)CC(=O)C(F)(F)C(F)(F)F	–	inactive
NC(=O)C(F)(F)C(F)(F)C(F)(F)C(F)F	–	inactive
OCCCC(F)(F)C(F)(F)C(F)(F)C(F)(F)C(F)(F)C(F)(F)C(F)(F)C(F)(F)F	22.9 µM (active) and 21.7 µM (active)	–
O=C=Nc1cccc2c(N=C=O)cccc12	–	inactive
CCOC(C=C(C)CCC=C(C)C)OCC	–	inactive
CC1=CC2C3C=CC(C3)C2C1C (stereo not given)	–	inactive

Compound	AC50	outcome
O=C(Cl)C(F)(F)C(F)(F)C(F)(F)C(F)(F)C(F)(F)C(F)(F)F	–	inactive
OCC(F)(F)C(F)(F)C(F)(F)CO	–	inactive
Cc1cc(O)c(C(C)(C)C)cc1C(C)(C)C	20 µM (active)	–
FC(F)(F)C(F)(F)C(F)(F)C(F)(F)C(F)(F)C(F)(F)CC[Si](Cl)(Cl)Cl	–	inactive
OCC(O)CC(F)(F)C(F)(F)C(F)(F)C(F)(F)F (stereo not given)	–	inactive
OC(O)C(F)(F)C(F)(F)F	–	inactive
NS(=O)(=O)C(F)(F)C(F)(F)C(F)(F)C(F)(F)C(F)(F)C(F)(F)F	–	inactive
O=C(F)C1(F)C(F)(F)C(F)(F)C(F)(F)C(F)(F)C1(F)F	–	inactive
O=C(O)C(F)(F)C(F)(F)C(F)(F)C(=O)O	–	inactive
NC(=O)C(F)(F)C(F)(F)C(F)(F)F	–	inactive
C[C@]12CC[C@H]3C(=CCc4cc(O)ccc43)[C@@H]1CCC2=O	–	inactive
O=C(Cl)C(F)(F)C(F)(F)C(F)(F)C(F)(F)C(F)(F)C(F)(F)C(F)(F)F	–	inactive
OCC(O)CC(F)(F)C(F)(F)C(F)(F)C(F)(F)C(F)(F)C(F)(F)C(F)(F)C(F)(F)F (stereo not given)	–	inactive
OCC(F)(F)C(F)(F)C(F)(F)C(F)(F)C(F)(F)C(F)(F)CO	–	inactive
O=C(O)C(F)(F)C(F)(F)C(F)(F)OC(F)(C(F)(F)F)C(F)(F)F	–	inactive
O=C(O)C(F)(F)OC(F)(F)C(F)(F)OC(F)(F)C(F)(F)OC(F)(F)F	–	inactive
C=CC(=O)OCCC(F)(F)C(F)(F)C(F)(F)C(F)(F)F	33.5 µM (active) and 10.7 µM (active)	–
NCC(F)(F)C(F)(F)C(F)(F)C(F)(F)C(F)(F)C(F)(F)F	–	inactive
CNS(=O)(=O)C(F)(F)C(F)(F)C(F)(F)C(F)(F)C(F)(F)C(F)(F)C(F)(F)C(F)(F)F	–	inactive
Cc1ccc(O)c(-n2nc3ccccc3n2)c1	–	inactive
